# Source: PubChem BioAssay (EPA / NIEHS)
# Results filed as inconclusive are left out. The source made the active and inactive calls. The calls were made as follows: active = hit-call score of the fitted dose curve at least 0.9, where 1 is the maximum; inconclusive = response in the unintended direction; inactive = score below 0.9.
# Legend:
# [1] = biological target: human SRC Proto-Oncogene, Non-receptor Tyrosine Kinase (SRC), SRC (gene 6714) (UniProt P12931); experiment: NVS_ENZ_hSRC: NovaScreen (NVS) Enzymatic Assay for human SRC Proto-Oncogene, Non-receptor Tyrosine Kinase (SRC) (AID 2283223)
# Sequence of human SRC Proto-Oncogene, Non-receptor Tyrosine Kinase (SRC), SRC (gene 6714) (P12931 whole entry, looked up): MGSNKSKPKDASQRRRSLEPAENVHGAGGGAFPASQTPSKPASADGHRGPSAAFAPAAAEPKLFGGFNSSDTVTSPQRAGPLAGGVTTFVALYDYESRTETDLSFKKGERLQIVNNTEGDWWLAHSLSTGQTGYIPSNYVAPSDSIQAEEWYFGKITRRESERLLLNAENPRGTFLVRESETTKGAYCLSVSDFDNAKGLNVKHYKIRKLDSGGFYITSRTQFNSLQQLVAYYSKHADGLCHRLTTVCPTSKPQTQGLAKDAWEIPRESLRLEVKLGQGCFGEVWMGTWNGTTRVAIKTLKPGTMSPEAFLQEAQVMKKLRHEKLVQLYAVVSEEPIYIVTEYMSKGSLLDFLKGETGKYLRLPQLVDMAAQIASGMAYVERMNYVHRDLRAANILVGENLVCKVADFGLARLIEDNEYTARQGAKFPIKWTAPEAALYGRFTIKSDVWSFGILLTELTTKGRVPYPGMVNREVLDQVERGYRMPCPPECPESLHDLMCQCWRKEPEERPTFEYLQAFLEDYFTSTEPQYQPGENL
# How it was run: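 Cell-free kinase activity assay with fluorescent substrate, product separated by electrophoretic mobility shift, read 1 h after dosing. Duplicate single point at 25 uM, then concentration-response up to 50 uM; loss of signal versus DMSO.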
# [2] = biological target: human Protein Tyrosine Phosphatase Receptor Type F (PTPRF), PTPRF (gene 5792) (UniProt P10586); experiment: NVS_ENZ_hPTPRF: NovaScreen (NVS) Enzymatic Assay for human Protein Tyrosine Phosphatase Receptor Type F (PTPRF) (AID 2283213)
# Sequence of human Protein Tyrosine Phosphatase Receptor Type F (PTPRF), PTPRF (gene 5792) (P10586 whole entry, looked up): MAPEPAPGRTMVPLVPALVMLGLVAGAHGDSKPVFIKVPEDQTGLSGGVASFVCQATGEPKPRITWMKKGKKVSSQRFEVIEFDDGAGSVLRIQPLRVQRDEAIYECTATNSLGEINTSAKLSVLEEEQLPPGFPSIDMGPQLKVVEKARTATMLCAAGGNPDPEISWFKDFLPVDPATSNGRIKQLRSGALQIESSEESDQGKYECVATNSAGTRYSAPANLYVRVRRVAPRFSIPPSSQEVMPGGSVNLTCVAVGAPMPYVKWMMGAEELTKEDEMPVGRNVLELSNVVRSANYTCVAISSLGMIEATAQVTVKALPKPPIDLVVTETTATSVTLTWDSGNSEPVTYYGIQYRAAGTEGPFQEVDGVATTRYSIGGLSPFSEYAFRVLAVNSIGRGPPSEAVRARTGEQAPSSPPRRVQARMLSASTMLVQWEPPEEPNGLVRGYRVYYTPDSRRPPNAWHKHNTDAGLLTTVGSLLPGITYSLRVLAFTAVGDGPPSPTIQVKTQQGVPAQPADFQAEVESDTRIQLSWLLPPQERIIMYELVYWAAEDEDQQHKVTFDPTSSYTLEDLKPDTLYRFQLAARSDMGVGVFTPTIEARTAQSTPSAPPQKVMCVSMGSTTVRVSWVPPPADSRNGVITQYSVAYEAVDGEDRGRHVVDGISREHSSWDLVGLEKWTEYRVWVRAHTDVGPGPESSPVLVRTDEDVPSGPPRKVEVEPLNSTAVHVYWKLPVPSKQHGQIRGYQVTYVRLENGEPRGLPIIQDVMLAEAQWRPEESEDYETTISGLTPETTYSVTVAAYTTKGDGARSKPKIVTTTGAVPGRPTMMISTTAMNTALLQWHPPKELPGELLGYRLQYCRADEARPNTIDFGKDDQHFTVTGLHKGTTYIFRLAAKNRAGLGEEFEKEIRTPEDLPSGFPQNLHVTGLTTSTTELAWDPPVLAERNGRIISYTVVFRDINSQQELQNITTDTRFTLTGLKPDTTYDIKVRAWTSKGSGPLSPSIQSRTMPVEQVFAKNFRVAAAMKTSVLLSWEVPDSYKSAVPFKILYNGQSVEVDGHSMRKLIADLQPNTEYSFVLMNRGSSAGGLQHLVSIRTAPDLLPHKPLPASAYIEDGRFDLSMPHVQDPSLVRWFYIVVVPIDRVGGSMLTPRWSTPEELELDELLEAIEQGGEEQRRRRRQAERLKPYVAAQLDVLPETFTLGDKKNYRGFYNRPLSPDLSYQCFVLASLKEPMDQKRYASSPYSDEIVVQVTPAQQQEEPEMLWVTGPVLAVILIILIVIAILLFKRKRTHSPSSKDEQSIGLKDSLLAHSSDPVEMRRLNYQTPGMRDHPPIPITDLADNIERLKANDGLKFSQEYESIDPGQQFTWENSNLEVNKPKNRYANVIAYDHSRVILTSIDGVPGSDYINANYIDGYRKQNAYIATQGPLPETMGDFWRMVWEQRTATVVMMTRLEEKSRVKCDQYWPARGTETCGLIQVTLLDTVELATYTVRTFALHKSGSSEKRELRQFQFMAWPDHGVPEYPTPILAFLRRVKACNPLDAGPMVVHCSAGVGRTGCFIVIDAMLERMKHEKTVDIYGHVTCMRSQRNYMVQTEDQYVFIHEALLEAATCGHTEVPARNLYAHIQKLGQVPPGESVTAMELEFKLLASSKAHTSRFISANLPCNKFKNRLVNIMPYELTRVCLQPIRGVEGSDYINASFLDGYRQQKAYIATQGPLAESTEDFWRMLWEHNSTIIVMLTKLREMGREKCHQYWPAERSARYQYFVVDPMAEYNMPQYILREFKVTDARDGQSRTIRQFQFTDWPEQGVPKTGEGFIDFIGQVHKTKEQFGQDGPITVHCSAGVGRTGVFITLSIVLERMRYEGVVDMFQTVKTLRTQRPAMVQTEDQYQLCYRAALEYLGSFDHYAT
# How it was run: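 Cell-free fluorescence enzyme assay with recombinant protein and substrate; product separated by electrophoretic mobility shift. Read 1 h after dosing, single 25 uM duplicate screen, then concentration-response up to 50 uM; loss of signal vs DMSO.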
# [3] = biological target: human Protein Tyrosine Phosphatase Receptor Type M (PTPRM), PTPRM (gene 5797) (UniProt P28827); experiment: NVS_ENZ_hPTPRM: NovaScreen (NVS) Enzymatic Assay for human Protein Tyrosine Phosphatase Receptor Type M (PTPRM) (AID 2283215)
# How it was run: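 Cell-free recombinant PTPRM with fluorogenic substrate; product separated from substrate by electrophoretic mobility shift and read by fluorescence, 1.33 h after dosing. Primary screen single concentration (25 uM) in duplicate; actives retested in concentration series; loss of signal versus DMSO.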
# [4] = biological target: human Sirtuin 2 (SIRT2), SIRT2 (gene 22933) (UniProt Q8IXJ6); experiment: NVS_ENZ_hSIRT2: NovaScreen (NVS) Enzymatic Assay for human Sirtuin 2 (SIRT2) (AID 2283217)
# Sequence of human Sirtuin 2 (SIRT2), SIRT2 (gene 22933) (Q8IXJ6 whole entry, looked up): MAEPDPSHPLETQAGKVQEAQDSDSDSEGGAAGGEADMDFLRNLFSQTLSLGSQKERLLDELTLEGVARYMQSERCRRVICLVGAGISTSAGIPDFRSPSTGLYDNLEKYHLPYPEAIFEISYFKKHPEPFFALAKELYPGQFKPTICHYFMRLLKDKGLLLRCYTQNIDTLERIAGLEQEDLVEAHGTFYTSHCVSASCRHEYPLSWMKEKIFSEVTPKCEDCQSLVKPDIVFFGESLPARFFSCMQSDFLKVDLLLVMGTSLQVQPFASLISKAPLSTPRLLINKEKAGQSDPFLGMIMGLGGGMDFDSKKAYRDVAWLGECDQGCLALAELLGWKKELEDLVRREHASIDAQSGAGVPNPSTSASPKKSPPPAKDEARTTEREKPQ
# How it was run: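 Cell-free recombinant human SIRT2, fluorescent substrate with product separated by electrophoretic mobility shift, 1 hr. Screened in duplicate at 25 uM; hits rerun singly in concentration-response up to 50 uM, relative to DMSO.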
# [5] = biological target: human Sirtuin 1 (SIRT1), SIRT1 (gene 23411) (UniProt Q96EB6); experiment: NVS_ENZ_hSIRT1: NovaScreen (NVS) Enzymatic Assay for human Sirtuin 1 (SIRT1) (AID 2283219)
# Sequence of human Sirtuin 1 (SIRT1), SIRT1 (gene 23411) (Q96EB6 whole entry, looked up): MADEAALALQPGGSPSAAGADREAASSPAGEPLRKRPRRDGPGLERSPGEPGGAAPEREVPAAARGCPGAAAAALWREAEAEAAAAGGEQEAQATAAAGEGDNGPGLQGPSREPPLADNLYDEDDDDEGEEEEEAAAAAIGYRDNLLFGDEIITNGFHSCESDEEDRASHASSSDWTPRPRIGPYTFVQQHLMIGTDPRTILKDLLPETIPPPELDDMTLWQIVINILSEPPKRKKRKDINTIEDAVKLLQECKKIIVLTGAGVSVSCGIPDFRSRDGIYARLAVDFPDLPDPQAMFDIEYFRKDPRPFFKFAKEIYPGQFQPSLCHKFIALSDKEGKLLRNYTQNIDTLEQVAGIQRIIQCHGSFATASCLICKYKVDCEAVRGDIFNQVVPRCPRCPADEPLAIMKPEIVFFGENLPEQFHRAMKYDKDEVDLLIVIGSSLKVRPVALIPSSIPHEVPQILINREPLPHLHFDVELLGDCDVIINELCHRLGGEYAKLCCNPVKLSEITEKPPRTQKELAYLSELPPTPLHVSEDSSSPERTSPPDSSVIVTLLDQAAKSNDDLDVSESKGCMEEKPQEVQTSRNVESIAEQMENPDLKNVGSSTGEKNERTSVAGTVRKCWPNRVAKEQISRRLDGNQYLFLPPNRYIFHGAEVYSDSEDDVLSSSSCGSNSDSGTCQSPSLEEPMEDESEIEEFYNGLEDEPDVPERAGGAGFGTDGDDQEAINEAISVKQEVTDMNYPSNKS
# How it was run: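 Cell-free recombinant SIRT1 with a fluorescent substrate; substrate and product separated by electrophoretic mobility shift and read by fluorescence intensity, 1 h after dosing. Primary screen at 25 uM in duplicate; hits re-run in concentration-response up to 50 uM, relative to DMSO.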
# [6] = biological target: human Sirtuin 3 (SIRT3), SIRT3 (gene 23410) (UniProt Q9NTG7); experiment: NVS_ENZ_hSIRT3: NovaScreen (NVS) Enzymatic Assay for human Sirtuin 3 (SIRT3) (AID 2283222)
# Sequence of human Sirtuin 3 (SIRT3), SIRT3 (gene 23410) (Q9NTG7 whole entry, looked up): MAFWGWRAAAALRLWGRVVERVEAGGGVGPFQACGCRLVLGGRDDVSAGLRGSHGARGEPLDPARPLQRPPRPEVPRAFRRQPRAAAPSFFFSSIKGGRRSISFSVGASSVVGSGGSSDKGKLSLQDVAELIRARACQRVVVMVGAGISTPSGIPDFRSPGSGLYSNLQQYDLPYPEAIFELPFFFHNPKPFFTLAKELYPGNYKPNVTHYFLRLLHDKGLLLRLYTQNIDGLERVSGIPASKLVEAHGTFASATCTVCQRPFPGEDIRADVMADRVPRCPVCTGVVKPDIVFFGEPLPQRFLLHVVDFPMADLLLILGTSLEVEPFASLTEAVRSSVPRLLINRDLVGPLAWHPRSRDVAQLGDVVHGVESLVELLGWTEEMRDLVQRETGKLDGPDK
# How it was run: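 Cell-free enzyme assay with recombinant protein and fluorescent substrate, product separated by electrophoretic mobility shift; read 1 hour after dosing. Screened in duplicate at 25 uM, then singleton concentration-response up to 50 uM; loss of signal versus DMSO.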
# [7] = biological target: human Tyrosine Protein Kinase Receptor Tie-2 (Tie2), TEK (gene 7010) (UniProt Q02763); experiment: NVS_ENZ_hTie2: NovaScreen (NVS) Enzymatic Assay for human Tyrosine Protein Kinase Receptor Tie-2 (Tie2) (AID 2283225)
# Sequence of human Tyrosine Protein Kinase Receptor Tie-2 (Tie2), TEK (gene 7010) (Q02763 whole entry, looked up): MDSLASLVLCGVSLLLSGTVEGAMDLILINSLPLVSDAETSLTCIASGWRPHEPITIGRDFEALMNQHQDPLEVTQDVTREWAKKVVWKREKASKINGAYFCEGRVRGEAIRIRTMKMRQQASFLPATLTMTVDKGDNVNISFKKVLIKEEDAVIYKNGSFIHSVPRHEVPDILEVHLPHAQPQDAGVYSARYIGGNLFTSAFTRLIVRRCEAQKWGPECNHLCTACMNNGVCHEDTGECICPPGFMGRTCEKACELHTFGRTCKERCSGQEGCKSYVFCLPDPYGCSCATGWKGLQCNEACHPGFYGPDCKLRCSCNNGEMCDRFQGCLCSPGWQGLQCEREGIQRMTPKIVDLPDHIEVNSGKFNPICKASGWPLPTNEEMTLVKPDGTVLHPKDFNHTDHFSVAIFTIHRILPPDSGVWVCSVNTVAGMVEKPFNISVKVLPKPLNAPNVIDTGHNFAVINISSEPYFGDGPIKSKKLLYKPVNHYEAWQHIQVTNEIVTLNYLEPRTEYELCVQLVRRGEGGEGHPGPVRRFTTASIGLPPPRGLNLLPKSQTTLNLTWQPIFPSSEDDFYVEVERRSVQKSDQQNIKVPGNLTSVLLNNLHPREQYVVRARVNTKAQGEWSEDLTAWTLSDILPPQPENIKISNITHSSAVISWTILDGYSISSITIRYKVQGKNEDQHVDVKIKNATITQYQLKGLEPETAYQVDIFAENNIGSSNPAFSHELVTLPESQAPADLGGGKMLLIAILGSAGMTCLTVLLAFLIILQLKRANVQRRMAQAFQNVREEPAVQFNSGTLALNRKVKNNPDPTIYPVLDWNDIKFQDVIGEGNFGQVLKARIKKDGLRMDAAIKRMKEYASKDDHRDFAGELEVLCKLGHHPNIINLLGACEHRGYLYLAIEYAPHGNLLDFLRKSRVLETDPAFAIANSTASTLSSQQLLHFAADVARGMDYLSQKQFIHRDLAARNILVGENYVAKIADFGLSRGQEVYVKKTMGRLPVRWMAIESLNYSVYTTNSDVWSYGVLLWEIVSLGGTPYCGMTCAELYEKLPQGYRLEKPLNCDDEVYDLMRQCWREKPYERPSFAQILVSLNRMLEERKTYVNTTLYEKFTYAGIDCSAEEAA
# How it was run: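 Recombinant human Tie2 kinase activity was read cell-free by fluorescence with electrophoretic mobility shift, 1 hour after dosing. The screen used 25 uM in duplicate, then concentration-response up to 50 uM. Signal loss was scored against DMSO.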
# [8] = biological target: human Rho Associated Coiled-coil Containing Protein Kinase 1 (ROCK1), ROCK1 (gene 6093) (UniProt Q13464); experiment: NVS_ENZ_hROCK1: NovaScreen (NVS) Enzymatic Assay for human Rho Associated Coiled-coil Containing Protein Kinase 1 (ROCK1) (AID 2283214)
# How it was run: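 Cell-free recombinant human ROCK1 activity assay; fluorescent substrate and product separated by electrophoretic mobility shift, read 1 h after dosing. Screened in duplicate at 25 uM; loss of signal versus DMSO baseline scored as inhibition.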
# [9] = biological target: human Raf-1 Proto-Oncogene, serine/threonine Kinase (RAF1), RAF1 (gene 5894) (UniProt P04049); experiment: NVS_ENZ_hRAF1: NovaScreen (NVS) Enzymatic Assay for human Raf-1 Proto-Oncogene, serine/threonine Kinase (RAF1) (AID 2283216)
# How it was run: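 Cell-free recombinant kinase with specific fluorescent substrate, product separated by electrophoretic mobility shift; read 1 h after dosing. Primary screen at 25 uM in duplicate; hits then run in concentration-response up to 50 uM, fitted as loss of signal versus DMSO.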
smiles,measurement,setting,value
CCNc1nc(Cl)nc(NC(C)(C)C#N)n1,outcome,[1],inactive
CCCCSP(=O)(SCCCC)SCCCC,outcome,[2],inactive
CC[C@H](C)[C@H]1O[C@]2(C=C[C@@H]1C)C[C@@H]1C[C@@H](C/C=C(\C)[C@@H](O[C@H]3C[C@H](OC)[C@@H](O[C@H]4C[C@H](OC)[C@@H](NC)[C@H](C)O4)[C@H](C)O3)[C@@H](C)/C=C/C=C3\CO[C@@H]4[C@H](O)C(C)=C[C@@H](C(=O)O1)[C@]34O)O2,AC50,[3],9.67 µM (active)
same,AC50,[4],25 µM (active)
same,outcome,[5],inactive
same,AC50,[6],1.25 µM (active)
same,AC50,[1],34 µM (active)
same,outcome,[7],inactive
CNC(=O)ON=C(SC)C(=O)N(C)C,outcome,[8],inactive
S=C1NCCN1,outcome,[2],inactive
same,outcome,[7],inactive
C[Si](Cn1cncn1)(c1ccc(F)cc1)c1ccc(F)cc1,outcome,[6],inactive
CC(=NC#N)N(C)Cc1ccc(Cl)nc1,outcome,[2],inactive
FC(F)C(F)(F)OCC(Cn1cncn1)c1ccc(Cl)cc1Cl (configuration not stated),AC50,[4],14.6 µM (active)
same,AC50,[6],25 µM (active)
CC(C1CC1)C(O)(Cn1cncn1)c1ccc(Cl)cc1 (configuration not stated),outcome,[1],inactive
CN(C)C(=O)Nc1cccc(C(F)(F)F)c1,outcome,[9],inactive
